A short description of assay [1]: Cellular Toxicity (caspase-3) SK-N-SH (AID 661). Also: potency is read from the fitted curve at half-maximal effect.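 As to caspase-3 activation: 0% = DMSO basal and 100% = 10 µM staurosporine.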 The following applies: SK-N-SH caspase-3 activation, qHTS; caspase-3 activation: at 91.7 µM (top of the series), DMSO as zero, staurosporine as full. In short, it runs like this: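 SK-N-SH human neuroblastoma cells (1500/well) were treated with compounds for 16 hr at 37 °C in complete medium; caspase 3/7 activity was read by Caspase-Glo luminescence. AC50 came from Hill fits of data normalized to DMSO and 10 uM staurosporine.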

The nature of assay [2]: Cell Viability - Mesenchymal (AID 546).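 Also: cells exposed to compound for 40 hours before reading.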 Also: potency is read from the fitted curve at half-maximal effect. The following applies: mesenchymal cells viability, qHTS; activity change, negative = cytotoxicity: at 91.7 µM (top of the series). In short, it runs like this: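 Human kidney mesenchymal cells from normal renal glomeruli, 1000 cells/well, rested 5 hr at 37 °C, then treated 40 hr at 37 °C in complete medium. Cellular ATP read by CellTiter-Glo luminescence; AC50 from Hill-equation fits.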

A short description of assay [3]: Cellular Toxicity (caspase-3) Mesangial (AID 660).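 Also: cells exposed to compound for 16 h before the caspase read.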 The conditions noted are these: mesangial cells, normalized: DMSO 0%, 100 µM tamoxifen 100%; at 91.7 µM (top of the series). In short, it runs like this: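 Human renal glomerular mesangial cells (1000/well) were treated with compounds for 16 h at 37 °C in complete medium, then caspase 3/7 activity was read by Caspase-Glo luminescence. Data were normalized to DMSO and 100 uM tamoxifen; AC50 from Hill fits.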

Assay [4] in a line: Cell Viability - LYMP2-001 (AID 921). Also: nearly all actives have a fitted effect of over 70% in size. Also: potency is read from the fitted curve at half-maximal effect. In short, it runs like this:
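Human lymphoblastoid LYMP2-001 cells, 2500 per well, in complete medium, treated 24 h at 37 C. Viability from cellular ATP by CellTiter-Glo luminescence; AC50 from Hill-equation fits of qHTS concentration-response.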

The nature of assay [5]: MultiTox-Fluor Cytotoxicity Assay - LYMP1-002 - Live Cells (AID 955). Also: potency is read from the fitted curve at half-maximal effect. In short, it runs like this:
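Human lymphoblastoid LYMP1-002 cells, 2500/well in complete medium, rested 5 hr at 37 C, then exposed to compounds for 16 hr at 37 C. Live-cell protease cleavage of GF-AFC read by fluorescence (Ex/Em 405/510) after 60 min at room temperature; AC50 from Hill fits.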

Assay [6] can be described thus: MultiTox-Fluor Cytotoxicity Assay - LYMP1-003 - Live Cells (AID 962). Also: potency is read from the fitted curve at half-maximal effect. In short, it runs like this:
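LYMP1-003 human lymphoblastoid cells (2500/well) in complete medium were preincubated 5 hr at 37 C, then exposed to compounds for 16 hr at 37 C. Live-cell protease cleavage of GF-AFC read by fluorescence (Ex/Em 405/510); AC50 from Hill fits.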

Assay [7] is described as follows: Cell Viability - LYMP2-003 (AID 965).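 Also: cells exposed to compounds for 24 h before reading; nearly all actives have a fitted effect of over 50% in size.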 Also: potency is read from the fitted curve at half-maximal effect.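 As to activity change, negative = cytotoxicity: 0% = DMSO only and full effect = 92 µM tetraoctylammonium bromide.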 In short, it runs like this: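 Human lymphoblastoid LYMP2-003 cells, 2500/well, exposed to compounds for 24 h at 37 C in complete medium. Viability read as intracellular ATP by CellTiter-Glo luminescence; AC50 from Hill-equation fits of qHTS concentration-response data.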
Assay [8] is described as follows: Cell Viability - LYMP2-004 (AID 966). Also: nearly all actives have a fitted effect of over 65% in size. Also: potency is read from the fitted curve at half-maximal effect.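 As to activity change, negative = cytotoxicity: plate controls were DMSO only for no effect and tetraoctylammonium bromide control for full effect.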 In short, it runs like this:
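Human lymphoblastoid cells (2500/well) in complete medium were treated with compounds for 24 hr at 37 C, then intracellular ATP was measured by CellTiter-Glo luminescence. AC50 values came from Hill-equation fits of concentration-response data.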

Assay [9] in a line: Cell Viability - LYMP2-011 (AID 969). Also: nearly all actives have a fitted effect of over 60% in size. Also: potency is read from the fitted curve at half-maximal effect. In short, it runs like this: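 Human lymphoblastoid cells (2500/well) were plated in complete medium, preincubated 5 hr at 37 C, then exposed to compounds for 24 hr at 37 C. Intracellular ATP was read by CellTiter-Glo luminescence, and AC50 came from Hill-equation concentration-response fits.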
Assay [10] in a line: Cell Viability - LYMP2-015 (AID 971). Also: nearly all actives have a fitted effect of over 55% in size. Also: potency is read from the fitted curve at half-maximal effect. In short, it runs like this: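 Human lymphoblastoid cells (2500/well) in complete medium were preincubated 5 hr at 37 C, then compound-treated 24 hr at 37 C. Intracellular ATP was read by CellTiter-Glo luminescence after 30 min at room temperature; AC50 came from Hill-equation concentration-response fits.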
Assay [11] is described as follows: Cell Viability - LYMP2-019 (AID 973). Also: nearly all actives have a fitted effect of over 55% in size. Also: potency is read from the fitted curve at half-maximal effect.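 As to activity change, negative = cytotoxicity: 0% = DMSO alone and full effect = 92 µM tetraoctylammonium bromide.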 In short, it runs like this:
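Human lymphoblastoid cells were seeded at 2500 cells/well, preincubated 5 hr at 37 C, then exposed to compounds for 24 hr at 37 C in complete medium. Intracellular ATP was measured by CellTiter-Glo luminescence; AC50 from Hill fits.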

Assay [12] is described as follows: Cell Viability - LYMP2-021 (AID 974).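 Also: compound exposure lasts 24 hours at 37 °C; nearly all actives have a fitted effect of over 55% in size.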 Also: potency is read from the fitted curve at half-maximal effect. As to activity change, negative = cytotoxicity: % is scaled to controls: 0 for no effect and ±100 for the full control effect. In short, it runs like this:
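Human lymphoblastoid cells (2500/well) were preincubated 5 hr at 37 C, then exposed to compounds for 24 hr at 37 C in complete medium. Intracellular ATP was read by CellTiter-Glo luminescence; AC50 came from Hill-equation fits of concentration-response data.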

A short description of assay [13]: Cell Viability - LYMP2-023 (AID 975). Also: nearly all actives have a fitted effect of over 55% in size. Also: potency is read from the fitted curve at half-maximal effect.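 As to activity change, negative = cytotoxicity: cellular ATP measured by luciferase luminescence as viability proxy; plate controls were DMSO only for no effect and 92 µM tetraoctylammonium bromide control for full effect.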 In short, it runs like this: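 Human lymphoblastoid cells (2500/well) were preincubated 5 hr at 37 C, then exposed to compounds for 24 hr at 37 C in complete medium. Cellular ATP was read by CellTiter-Glo luminescence, and AC50 came from Hill-equation fits.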
Assay [14] can be described thus: Cell Viability - LYMP2-002 (AID 977).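 Also: compound exposure lasted 24 h at 37 °C.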 Also: potency is read from the fitted curve at half-maximal effect. In short, it runs like this: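 Human lymphoblastoid LYMP2-002 cells, 2500 per well, exposed to compounds for 24 h at 37 C in complete medium; viability read as intracellular ATP by CellTiter-Glo luminescence, AC50 from Hill fits.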
A short description of assay [15]: Cell Viability - LYMP2-008 (AID 980). Also: nearly all actives have a fitted effect of over 60% in size. Also: potency is read from the fitted curve at half-maximal effect. As to activity change, negative = cytotoxicity: % is scaled to controls: 0 for no effect and ±100 for the full control effect. In short, it runs like this: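 Human lymphoblastoid cells (2500/well) were plated, held 5 hr at 37 C, then exposed to compounds for 24 hr at 37 C in complete medium. Intracellular ATP was read by CellTiter-Glo luminescence; AC50 from Hill-fitted concentration-response.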
Assay [16] is described as follows: Cell Viability - LYMP2-016 (AID 984). Also: nearly all actives have a fitted effect of over 55% in size. Also: potency is read from the fitted curve at half-maximal effect. As to activity change, negative = cytotoxicity: % is scaled to controls: 0 for no effect and ±100 for the full control effect. In short, it runs like this: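 Human lymphoblastoid LYMP2-016 cells, 2500 per well, treated with compounds for 24 h at 37 C. Viability read as intracellular ATP by CellTiter-Glo luminescence after 30 min at room temperature; AC50 from Hill fits of concentration-response.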
Assay [17] can be described thus: Cell Viability - LYMP2-018 (AID 985).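 Also: compound exposure lasted 24 hr at 37 °C; nearly all actives have a fitted effect of over 50% in size.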 Also: potency is read from the fitted curve at half-maximal effect.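 As to activity change, negative = cytotoxicity: plate controls were DMSO only for no effect and tetraoctylammonium bromide at 92 µM for full effect.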 In short, it runs like this:
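Human lymphoblastoid cells (2500/well) were pre-incubated 5 hr at 37 C, then exposed to compounds for 24 hr at 37 C in complete medium. Viability was read as intracellular ATP by CellTiter-Glo luminescence; AC50 values came from Hill-equation fits.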

A short description of assay [18]: Cell Viability - LYMP2-020 (AID 986). Also: nearly all actives have a fitted effect of over 55% in size. Also: potency is read from the fitted curve at half-maximal effect. In short, it runs like this:
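Human lymphoblastoid cells, 2500/well, were pre-incubated 5 hr at 37 C, then exposed to compounds for 24 hr at 37 C in complete medium. Intracellular ATP was read by CellTiter-Glo luminescence, and AC50 was derived by Hill fitting of concentration-response data.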

A short description of assay [19]: Cell Viability - LYMP2-022 (AID 987). Also: nearly all actives have a fitted effect of over 55% in size. Also: potency is read from the fitted curve at half-maximal effect. In short, it runs like this:
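Human lymphoblastoid cells, 2500/well, preincubated 5 hr at 37 C, then exposed to compounds over a concentration range for 24 hr at 37 C in complete medium. Viability read as intracellular ATP by CellTiter-Glo luminescence after 30 min at room temperature; AC50 from Hill fits.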

Assay [20] is described as follows: Cell Viability - LYMP2-024 (AID 988). Also: nearly all actives have a fitted effect of over 60% in size. Also: potency is read from the fitted curve at half-maximal effect.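 As to activity change, negative = cytotoxicity: plate controls were DMSO only for no effect and 92 µM tetraoctylammonium bromide for full effect.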 In short, it runs like this:
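Human lymphoblastoid cells (2500/well) in complete medium were preincubated 5 hr at 37 C, then exposed to compounds for 24 hr at 37 C. Intracellular ATP was read by CellTiter-Glo luminescence; AC50 from Hill-equation fits of concentration-response data.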

This is an account of results in PubChem BioAssay (NCATS).

Molecules are shown by their SMILES. A number with no mark means an inactive call. Results filed as inconclusive are left out. Active and inactive are the calls of the source. Calls follow the shape of the dose curve; as a rule, active = well fitted curve in the direction sought with a large enough effect; inconclusive = small, poorly fitted or top-dose-only effect, or another doubt; inactive = no such curve, though single readings can be large; an effect the other way counts as inactive or inconclusive.

`c1cc(OCC2CO2)cc(OCC2CO2)c1` (stereo unspecified): the Potency in assay [1] was 12.6 µM (active).
On to `C=CC(=O)OCCOCCOC(=O)C=C`, for which, in [2], the activity change, negative = cytotoxicity was -100% (active). Moreover, the caspase-3 activation in [3] is 0.177%. In addition, the Potency is 12.6 µM (active) in [4]; 15.8 µM (active) in assay [5]; 31.6 µM (active) in [6]; 12.6 µM (active) in assay [7]; 10 µM (active) in assay [8]; 20 µM (active) in assay [9]. Besides, the Potency in [10] was 15.8 µM (active); in assay [11], 25.1 µM (active); in assay [12] it was 15.8 µM (active); in assay [13] it was 25.1 µM (active); in assay [14], 25.1 µM (active); in assay [15], 31.6 µM (active). Also, the Potency is 20 µM (active) in [16]; 15.8 µM (active) in assay [17]; 15.8 µM (active) in assay [18]; 12.6 µM (active) in assay [19]; 12.6 µM (active) in [20].
Regarding `O=[N+]([O-])c1cc([N+](=O)[O-])c2ccc(S(=O)(=O)O)cc2c1O`, the Potency result in assay [2], in assay [4], in assay [5], in assay [6], in assay [7] and in [8] was “inactive” in each case. Also, the Potency result in assay [9], in assay [10], in assay [11], in assay [12], in assay [13] and in assay [14] was “inactive” each time. Further, the Potency result in [15], in [16], in [17], in assay [18], in assay [19] and in [20] was “inactive” throughout. Moreover, the caspase-3 activation is 1.36% in [3] and -1.51% in [1].
As for `c1ccc2c(c1)-c1cccc3c1c-2cc1ccccc13`, the caspase-3 activation in [3] is -0.695%; in [1], 2.25%. The Potency entry in assay [4], in [5], in assay [6], in assay [7], in [8] and in assay [9] was “inactive” throughout. The Potency entry in assay [10], in assay [11], in [12], in assay [13], in assay [14] and in assay [15] was “inactive” throughout. Besides, the Potency entry in [16], in assay [17], in assay [18], in assay [19] and in assay [20] was “inactive” throughout.
Turning to `Oc1ccc2cc(SSc3ccc4cc(O)ccc4c3)ccc2c1`, the caspase-3 activation in assay [3] was -1.21%; in assay [1], 10.2%.
As to `CN(C)c1ccc(C2(c3ccc(N(C)C)cc3)OC(=O)c3cc(N(C)C)ccc32)cc1`, the Potency result in assay [2], in assay [4], in assay [5], in [6], in assay [7] and in assay [8] was “inactive” in each case. The Potency entry in [9], in assay [10], in [11], in [12], in assay [13] and in assay [14] was “inactive” in each case. In addition, the Potency result in assay [15], in assay [16], in assay [17], in assay [18], in assay [19] and in [20] was “inactive” throughout. Further, the caspase-3 activation is 0.256% in assay [3] and -0.0609% in [1].
In the case of `CNc1ccc(O)cc1`, the Potency is 31.6 µM (active) in assay [2]; 3.16 µM (active) in assay [4]; 12.6 µM (active) in assay [5]; 31.6 µM (active) in [6]; 5.01 µM (active) in [7]; 5.01 µM (active) in [8]. For the same molecule, the Potency in assay [9] was 6.31 µM (active); in assay [10], 5.01 µM (active); in [11] it was 3.98 µM (active); in assay [12], 3.98 µM (active); in assay [13] it was 7.94 µM (active); in [14], 10 µM (active). Further, the Potency in [15] is 7.94 µM (active); in assay [16], 7.94 µM (active); in assay [17], 5.01 µM (active); in assay [18], 3.98 µM (active); in [19], 3.16 µM (active); in [20], 2.51 µM (active). The caspase-3 activation in [3] was -3.33%; in assay [1], -7.58%.
As to `c1ccc2c(c1)ccc1cc3c(ccc4ccccc43)cc12`, the Potency result in assay [2], in assay [4], in assay [5], in assay [6], in assay [7] and in assay [8] was “inactive” each time. Besides, the Potency result in [9], in assay [10], in assay [11], in assay [12], in [13] and in assay [14] was “inactive” throughout. In addition, the Potency result in assay [15], in assay [16], in assay [17], in [18], in [19] and in assay [20] was “inactive” each time. Besides, the caspase-3 activation is 0.415% in [3] and -0.556% in assay [1].
